# Values joined by “and” are separate entries in the source; they are usually repeats but may differ in a detail not shown here. Identical values can stand only once. Active and inactive are the calls of the source.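 The calls were made as follows, unless noted: active = compounds whose cell count with miR-34 switched on is under 0.7 times the count with it off; inactive = the rest.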
# Assays:
# [1] = Wnt pathway potentiators raising nuclear beta-catenin – imaging, WNT3A-conditioned medium, mouse C2C12, NPC library, primary screen (AID 1117326; in the data active = nuclear beta-catenin stimulation mostly above about 4.2%, no sharp cut-off; inactive = mostly below about 10%); conditions: stronger effect = higher value
# [2] = stimulators of insulin release from INS-1E, primary screen, cell-based, 5 mM glucose, NPC library (AID 1117329;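 active = compound raises insulin release from rat beta cells at 5 mM glucose, no numeric limit stated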); conditions: rat INS-1E insulin secretion, at 10 µM, stronger effect = higher value
# [3] = growth inhibition of GSK3B-pretreated HCT116 cells – cell-based, CellTiter-Glo, 0.2 to 20 µM (AID 1117336;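 active = compounds lowering colon cancer cell viability after pretreatment blocking the GSK3B kinase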); conditions: HCT116 viability after GSK3B inhibitor, at 20 µM, stronger effect = higher value
# [4] = inhibition of endothelial tube formation, primary screen, imaging, VEGF stimulated, CD31 staining, tube area, NPC library (AID 1117340;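 active = compound that reduces growth-factor-driven endothelial tube area in a mixed cell culture, no cutoff stated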); conditions: VEGF-stimulated ADSC/ECFC co-culture, at 10 µM, stronger effect = higher value
# [5] = GLP1 release stimulators, primary, NCI-H716, NPC library (AID 1117341;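 active = compound raises GLP1 secretion from the human gut endocrine cells, with no numeric limit stated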); conditions: NCI-H716 cells, at 10 µM, stronger effect = higher value
# [6] = HCT116 colon cancer cell growth inhibition, primary screen, CellTiter-Glo luminescence, NPC library (AID 1117342;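 active = compounds that lower survival of HCT116 colon cancer cells in the luminescence readout, no numeric limit stated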); conditions: at 20 µM (top of the series)
# [7] = reduced SW480 viability measured with CellTiter-Glo, NPC library, primary (AID 1117343;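 active = compounds that lower viability of the colon cancer cells in the luminescence readout, with no numeric limit stated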); conditions: CellTiter-Glo luminescence; at 20 µM (top of the series)
# [8] = NPC library primary testing for decreased DLD-1 cell viability via CellTiter-Glo (AID 1117346;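 active = compounds that lower survival of DLD-1 colon cancer cells in the luminescence readout, no cutoff given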); conditions: DLD-1 viability, CellTiter-Glo luminescence; at 20 µM (top of the series)
# [9] = viability loss with induced miR-34 in A549 – imaging, A549 dox-inducible miR-34, nuclei and caspase counts, primary screen (AID 1347080); conditions: A549 miR-34 inducible, Hoechst nuclei count, 48 h
# [10] = galactose survival enhancers in mitochondrial complex I cybrids – cell-based, galactose medium, ATP luminescence, primary screen (AID 1645843;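 active = z-score of at least 1.8 in each of two replicates, scored against plate mean and spread of sample wells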;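 also: positive z means more ATP and so rescue of galactose-driven cybrid death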); conditions: complex I mutant cybrid cells, 72 h, stronger effect = higher value
# [11] = molecular target: NAD(+) hydrolase SARM1 (Homo sapiens) (UniProt Q6SZW1); assay: blocking NAD cleavage by SARM1 SAM-TIR – cell lysate, NAD-Glo luminescence (AID 1508614;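 active = compound whose remaining NAD level is above about 45 nM, limit read from the data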;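 also: higher remaining NAD means stronger inhibition of SARM1 NADase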); conditions: SAM-TIR HEK293T lysate NADase, at 1 µM, stronger effect = higher value
# NAD(+) hydrolase SARM1 (Homo sapiens), sequence (Q6SZW1 whole entry, looked up): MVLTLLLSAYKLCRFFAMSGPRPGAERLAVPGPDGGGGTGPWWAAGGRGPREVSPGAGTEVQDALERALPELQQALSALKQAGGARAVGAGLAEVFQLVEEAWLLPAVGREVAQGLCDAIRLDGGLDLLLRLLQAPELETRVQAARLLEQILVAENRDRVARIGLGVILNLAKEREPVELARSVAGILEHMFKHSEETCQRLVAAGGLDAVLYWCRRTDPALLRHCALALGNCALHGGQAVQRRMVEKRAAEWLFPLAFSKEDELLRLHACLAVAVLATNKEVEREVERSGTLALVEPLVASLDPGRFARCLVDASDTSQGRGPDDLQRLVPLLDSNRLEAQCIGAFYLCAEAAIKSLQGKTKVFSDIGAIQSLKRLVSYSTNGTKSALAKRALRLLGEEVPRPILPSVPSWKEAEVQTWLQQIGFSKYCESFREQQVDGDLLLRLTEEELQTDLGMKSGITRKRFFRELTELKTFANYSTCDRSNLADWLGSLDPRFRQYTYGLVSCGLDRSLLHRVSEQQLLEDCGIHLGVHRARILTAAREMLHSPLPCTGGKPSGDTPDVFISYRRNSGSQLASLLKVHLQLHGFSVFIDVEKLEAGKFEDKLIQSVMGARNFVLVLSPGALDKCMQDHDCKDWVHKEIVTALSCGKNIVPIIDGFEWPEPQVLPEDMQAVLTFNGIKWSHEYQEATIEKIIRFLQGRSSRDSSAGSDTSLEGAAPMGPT
# [12] = EMT-state selective cytotoxicity in co-culture – imaging, PC-3E GFP, TEM4-18 mCherry, primary screen (AID 1345086;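 active = compounds killing one labelled cell type while sparing the other, by normalised counts and ratio limits, not self-fluorescent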;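 as to all read-outs here: cells exposed to compound for 72 h before imaging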;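 as to red/green cell ratio (normalised): normalised mesenchymal count divided by normalised epithelial count so high means epithelial killing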); conditions: PC-3E GFP / TEM4-18 mCherry co-culture, imaging cell counts, at 1 µM; for red/green cell ratio (normalised): actives lie on both sides
# [13] = compounds altering circadian rhythm period length – cell-based, LOPAC library, luminescence reporter (AID 2774; call rule not given here;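 also: values are relative to mean of DMSO wells on each plate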); conditions: circadian reporter cells, at 7 µM, actives lie on both sides
# [14] = system: Hepatitis C virus NS3 helicase; assay: blockers of NS3h binding to ssDNA – biochemical, fluorescence polarization, LOPAC1280 library, primary screen (AID 687035; in the data active = inhibition above about 37%); conditions: Purified HCV NS3 helicase, Cy5-dT15 ssDNA binding fluorescence polarization; stronger effect = higher value; concentration not given here
# [15] = system: Aerobactin synthetase IucA (Klebsiella pneumoniae, hypervirulent); assay: biochemical IucA inhibition screen of LOPAC library by absorbance (AID 1346212; call rule not given here;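 also: 100% = no compound wells and 0% = no enzyme wells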); conditions: IucA enzyme assay, absorbance (OD) readout; stronger effect = lower value;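 tested at 8 µM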
# [16] = compounds altering viability of human ES cells (AID 493140; call rule not given here;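 also: cells exposed to compounds for four days before counting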); conditions: human embryonic stem cell survival screen; stronger effect = higher value
# [17] = P. berghei load reduction in hepatocytes – cell-based, HepG2, luciferase luminescence, HepG2 viability, primary screen (AID 624349; in the data active = parasite load remaining mostly below about 12%, no sharp cut-off; inactive = mostly above about 10%;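 also: 100% = mean of DMSO negative control wells on the same plate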); conditions: P. berghei liver stage in HepG2, luciferase luminescence, concentration not given here; parasite load remaining: stronger effect = lower value; viability: measured here: HepG2 viability without parasites
# [18] = MELAS cybrid and Rieske KO viability enhancers – cell-based, MELAS cybrids, Rieske KO mouse fibroblasts, CellTiter-Glo, primary screen (AID 1508586;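 active = mean z-score across replicates of 1.96 or higher in either the MELAS or the Rieske mutant cell line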;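 also: z relative to plate mean and SD of compound and empty wells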); conditions: low glucose
# [19] = stronger effect = lower value, cell number ratio, induced over uninduced
# [20] = measured here: relative caspase fold change +Dox/-Dox
# [21] = measured here: total cells with miR-34 induction, stronger effect = lower value
# [22] = measured here: total cells without miR-34 induction
# [23] = measured here: epithelial PC-3E GFP cell survival
# [24] = measured here: mesenchymal TEM4-18 mCherry cell survival
structure (smiles),measurement,setting,value
CC(C)(C)OC(=O)c1ncn2c1[C@@H]1CCCN1C(=O)c1c(Br)cccc1-2,nuclear beta-catenin stimulation,[1]; at 10 µM,4% (inactive)
same,nuclear beta-catenin stimulation,"[1]; stimulation, at 2 µM",2.4%
same,insulin secretion stimulation,[2],-0.65% (inactive)
same,viability decrease,[3],13.7% (inactive)
same,tube area decrease,[4],2% (inactive)
same,GLP1 secretion stimulation,[5],-0.4% (inactive)
same,inhibition of viability,[6],26.5% (inactive)
same,viability decrease (inhibition),[7],-7.5% (inactive)
same,viability decrease (inhibition),[8],7.7% (inactive)
same,fold change,[9]; [19],0.898 (inactive)
same,fold change,[9]; [20],1.56
same,cell count,[9]; [21],6920
same,cell count,[9]; [22],7710
same,z-score,[10],-0.115 (inactive)
O=C(NC(=O)c1c(F)cccc1F)Nc1cc(Cl)c(OC(F)(F)C(F)C(F)(F)F)cc1Cl (stereo not drawn),nuclear beta-catenin stimulation,[1]; at 10 µM,2.8% (inactive)
same,nuclear beta-catenin stimulation,"[1]; stimulation, at 2 µM",1.2%
same,insulin secretion stimulation,[2],3.3% (inactive)
same,viability decrease,[3],3.9% (inactive)
same,tube area decrease,[4],19.4% (inactive)
same,GLP1 secretion stimulation,[5],2.3% (inactive)
same,inhibition of viability,[6],35% (inactive)
same,viability decrease (inhibition),[7],19.8% (inactive)
same,viability decrease (inhibition),[8],16.2% (inactive)
same,fold change,[9]; stronger effect = lower value,1.06 (inactive)
same,fold change,[9]; [20],0.7
same,cell count,[9]; [21],7240
same,cell count,[9]; [22],6820
same,remaining NAD,[11],10 nM (inactive)
O=[N+]([O-])c1ccc([As](=O)(O)O)cc1,nuclear beta-catenin stimulation,[1]; at 10 µM,2.2% (inactive)
same,nuclear beta-catenin stimulation,"[1]; stimulation, at 2 µM",1%
same,insulin secretion stimulation,[2],-1.1% (inactive)
same,viability decrease,[3],-9.2% (inactive)
same,tube area decrease,[4],3.2% (inactive)
same,GLP1 secretion stimulation,[5],-5.4% (inactive)
same,inhibition of viability,[6],-30.4% (inactive)
same,viability decrease (inhibition),[7],101% (active)
same,viability decrease (inhibition),[8],-9.5% (inactive)
same,red/green cell ratio (normalised),[12],0.85 (inactive)
same,normalised cell number,[12]; [23],1.16
same,normalised cell number,[12]; [24],0.99
same,fold change,[9]; stronger effect = lower value,0.887 (inactive)
same,fold change,[9]; [20],1.5
same,cell count,[9]; [21],8880
same,cell count,[9]; [22],10000
same,remaining NAD,[11],10 nM (inactive)
O=c1n(Cl)c(=O)n(Cl)c(=O)n1Cl,nuclear beta-catenin stimulation,[1]; at 10 µM,-0.9% (inactive)
same,nuclear beta-catenin stimulation,"[1]; stimulation, at 2 µM",-0.3%
same,insulin secretion stimulation,[2],1.5% (inactive)
same,viability decrease,[3],-15.4% (inactive)
same,tube area decrease,[4],16.7% (inactive)
same,GLP1 secretion stimulation,[5],0.8% (inactive)
same,inhibition of viability,[6],13.9% (inactive)
same,viability decrease (inhibition),[7],11.6% (inactive)
same,viability decrease (inhibition),[8],-0.1% (inactive)
same,red/green cell ratio (normalised),[12],0.94 (inactive)
same,normalised cell number,[12]; [23],1.07
same,normalised cell number,[12]; [24],1
same,fold change,[9]; stronger effect = lower value,0.97 (inactive)
same,fold change,[9]; [20],1.18
same,cell count,[9]; [21],8670
same,cell count,[9]; [22],8940
same,remaining NAD,[11],10 nM (inactive)
CC[N+](CC)(CC)CC,period change,[13],0.115 h (inactive)
same,inhibition,[14],14% (inactive)
same,nuclear beta-catenin stimulation,[1]; at 10 µM,3.6% (inactive)
same,nuclear beta-catenin stimulation,"[1]; stimulation, at 2 µM",0.6%
same,insulin secretion stimulation,[2],0.7% (inactive)
same,viability decrease,[3],-2% (inactive)
same,tube area decrease,[4],1.4% (inactive)
same,GLP1 secretion stimulation,[5],-1.5% (inactive)
same,inhibition of viability,[6],-13.1% (inactive)
same,viability decrease (inhibition),[7],95.5% (active)
same,viability decrease (inhibition),[8],1.35% (inactive)
same,remaining activity,[15],93.6% (inactive)
same,fold change,[9]; stronger effect = lower value,0.929 (inactive)
same,fold change,[9]; [20],1.25
same,cell count,[9]; [21],9810
same,cell count,[9]; [22],10600
same,z-score,[10],0.685 (inactive)
C=CCN1C[C@H](C)N([C@H](c2ccc(C(=O)N(CC)CC)cc2)c2cccc(OC)c2)C[C@H]1C,nuclear beta-catenin stimulation,[1]; at 10 µM,1.7% (inactive)
same,nuclear beta-catenin stimulation,"[1]; stimulation, at 2 µM",-0.7%
same,insulin secretion stimulation,[2],-1.1% (inactive)
same,viability decrease,[3],4.6% (inactive)
same,tube area decrease,[4],3.8% (inactive)
same,GLP1 secretion stimulation,[5],5.2% (inactive)
same,inhibition of viability,[6],35% (inactive)
same,viability decrease (inhibition),[7],6% (inactive)
same,viability decrease (inhibition),[8],23.5% (inactive)
same,remaining activity,[15],109% (inactive)
same,fold change,[9]; [19],0.944 (inactive)
same,fold change,[9]; [20],1.05
same,cell count,[9]; [21],8480
same,cell count,[9]; [22],8990
same,z-score,[10],0.105 (inactive)
COP(=O)(OC)C(O)C(Cl)(Cl)Cl (stereo not drawn),survival,[16],17.5 (inactive)
same,parasite load remaining,[17],19.7% (inactive) and 127% (inactive)
same,viability,[17],48.9% and 90.6%
same,nuclear beta-catenin stimulation,[1]; at 10 µM,-1.9% (inactive)
same,nuclear beta-catenin stimulation,"[1]; stimulation, at 2 µM",0.4%
same,insulin secretion stimulation,[2],0.2% (inactive)
same,viability decrease,[3],2.4% (inactive)
same,tube area decrease,[4],5.8% (inactive)
same,GLP1 secretion stimulation,[5],-3.2% (inactive)
same,inhibition of viability,[6],-44.1% (inactive)
same,viability decrease (inhibition),[7],1.6% (inactive)
same,viability decrease (inhibition),[8],-13.3% (inactive)
same,red/green cell ratio (normalised),[12],0.95 (inactive)
same,normalised cell number,[12]; [23],0.96
same,normalised cell number,[12]; [24],0.91
same,fold change,[9]; stronger effect = lower value,0.918 (inactive)
same,fold change,[9]; [20],1.24
same,cell count,[9]; [21],8320
same,cell count,[9]; [22],9070
same,remaining NAD,[11],10 nM (inactive)
CCOC(=O)CC(SP(=S)(OC)OC)C(=O)OCC (stereo not drawn),nuclear beta-catenin stimulation,[1]; at 10 µM,1% (inactive)
same,nuclear beta-catenin stimulation,"[1]; stimulation, at 2 µM",-0.1%
same,insulin secretion stimulation,[2],-1.5% (inactive)
same,viability decrease,[3],-29.7% (inactive)
same,tube area decrease,[4],18% (inactive)
same,GLP1 secretion stimulation,[5],0.7% (inactive)
same,inhibition of viability,[6],-0.33% (inactive)
same,viability decrease (inhibition),[7],27% (inactive)
same,viability decrease (inhibition),[8],-18% (inactive)
same,red/green cell ratio (normalised),[12],1.05 (inactive)
same,normalised cell number,[12]; [23],1.11
same,normalised cell number,[12]; [24],1.16
same,fold change,[9]; stronger effect = lower value,0.857 (inactive)
same,fold change,[9]; [20],0.964
same,cell count,[9]; [21],7400
same,cell count,[9]; [22],8640
same,remaining NAD,[11],10 nM (inactive)
CCCCc1ccc(C(=O)O)nc1,period change,[13],-0.03 h (inactive)
same,survival,[16],6.17 (inactive)
same,parasite load remaining,[17],113% (inactive) and 80.1% (inactive)
same,viability,[17],102% and 74.9%
same,inhibition,[14],-3% (inactive)
same,nuclear beta-catenin stimulation,[1]; at 10 µM,0.7% (inactive)
same,nuclear beta-catenin stimulation,"[1]; stimulation, at 2 µM",2.6%
same,insulin secretion stimulation,[2],0.5% (inactive)
same,viability decrease,[3],9.1% (inactive)
same,tube area decrease,[4],-19.3% (inactive)
same,GLP1 secretion stimulation,[5],-1.2% (inactive)
same,inhibition of viability,[6],25.9% (inactive)
same,viability decrease (inhibition),[7],82.1% (active)
same,viability decrease (inhibition),[8],3.1% (inactive)
same,remaining activity,[15],102% (inactive)
same,fold change,[9]; stronger effect = lower value,0.891 (inactive) and 0.841 (inactive)
same,fold change,[9]; [20],1.39 and 1.24
same,cell count,[9]; [21],9790 and 8980
same,cell count,[9]; [22],11000 and 10700
same,z-score,[10],0.395 (inactive)
CC(C)c1c(CN(C)C(C)Cc2ccccc2)n(C)n(-c2ccccc2)c1=O (stereo not drawn),survival,[16],1.08 (inactive)
same,parasite load remaining,[17],76.8% (inactive)
same,viability,[17],87.3%
same,nuclear beta-catenin stimulation,[1]; at 10 µM,1.5% (inactive)
same,nuclear beta-catenin stimulation,"[1]; stimulation, at 2 µM",5.4%
same,insulin secretion stimulation,[2],0% (inactive)
same,viability decrease,[3],-83% (inactive)
same,tube area decrease,[4],9.4% (inactive)
same,GLP1 secretion stimulation,[5],3.9% (inactive)
same,inhibition of viability,[6],50.3% (active)
same,viability decrease (inhibition),[7],103% (active)
same,viability decrease (inhibition),[8],73.2% (active)
same,red/green cell ratio (normalised),[12],1.06 (inactive)
same,normalised cell number,[12]; [23],0.93
same,normalised cell number,[12]; [24],0.98
same,fold change,[9]; stronger effect = lower value,0.889 (inactive)
same,fold change,[9]; [20],1.06
same,cell count,[9]; [21],8350
same,cell count,[9]; [22],9380
same,z-score,"[18]; MELAS cybrid survival, CellTiter-Glo 48 h, stronger effect = higher value",-1.05 (inactive)
same,z-score,"[18]; Rieske KO mouse fibroblast survival, CellTiter-Glo 72 h",0.158
same,remaining NAD,[11],10 nM (inactive)
